# Source: PubChem BioAssay
# Results filed as inconclusive are left out. Activity calls are given as the source filed them.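 Rule for the calls, unless noted: active = inhibition above the screen-wide mean plus 3 SD, about 51%; inactive = the rest.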
# Tests used:
# [1] = yeast TOR pathway RPL19A-GFP modulators, primary screen, cell-based, S. cerevisiae, multiplex flow cytometry (AID 1862; in the data active = percent of DMSO control GFP below about 86%;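 note: lower values mimic rapamycin by blocking the RPL19A rise seen in DMSO cells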); conditions: S. cerevisiae RPL19A-GFP strain, flow cytometry fluorescence, 3 h; at 10 µM; stronger effect = lower value
# [2] = modulators of MEP2-GFP levels in yeast, primary screen, S. cerevisiae, multiplex flow cytometry (AID 1867;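 active = GFP response, as percent of the DMSO control, above the screen-wide mean plus 3 SD, about 139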;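 note: median GFP channel fluorescence of barcode-gated MEP2-GFP cells measured by flow cytometry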); conditions: S. cerevisiae MEP2-GFP strain, 3 h, at 10 µM, stronger effect = higher value, 100% means same as DMSO wells
# [3] = modulators of CIT2-GFP expression in yeast, primary screen, S. cerevisiae, GFP fusion, multiplex flow cytometry (AID 1870;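 active = percent response above a set limit, the screen-wide mean plus 3 SD, cut at about 130% in these data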;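 note: barcoded CIT2-GFP strain pooled with four other GFP strains with rapamycin as positive control; median GFP fluorescence per well over plate mean of DMSO wells so 100% = DMSO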); conditions: 3 h, at 10 µM, stronger effect = higher value
# [4] = modulators of LAP4-GFP expression in yeast, primary screen, S. cerevisiae, multiplex flow cytometry (AID 1873;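 active = GFP signal, as percent of the solvent control, above the screen mean plus 3 SD, about 149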); conditions: 3 h, at 10 µM, stronger effect = higher value
# [5] = modulators of AGP1-GFP expression in yeast TOR pathway, primary screen, cell-based, multiplex flow cytometry, S. cerevisiae (AID 1887;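 active = GFP signal above the screen-wide mean plus 3 SD, that is over about 124.5% of the solvent control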;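 note: AGP1-GFP fusion strain of S. cerevisiae within a five-strain barcoded multiplex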); conditions: 3 h, at 10 µM, stronger effect = higher value
# [6] = inhibitors of CD8+ T cell-vesicle binding, pilot screen, LFA-1/ICAM-1 modulator project, MLPCN validation set, flow cytometry (AID 2523;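 active = response below a set limit, under 55% cells CD8-positive and vesicle-bound, and CD8 cells' 90th-percentile brightness under 279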;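 for vesicle binding response: mean PE anti-B7-1 fluorescence of CD8+ cells relative to row control; 100% = QL9-loaded vesicles with DMSO vehicle in the same plate row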); conditions: 2C mouse CD8+ T cells, at 7 µM, stronger effect = lower value; double positive events: measured here: CD8+/vesicle+ event percentage
# [7] = molecular target: Integrin beta-1 (Homo sapiens) + Integrin alpha-4 (Homo sapiens) (UniProt P13612+P05556); assay: inhibition of HUTS-21 binding to VLA-4, pilot screen, VLA-4 allosteric modulator project, U937 cells, HUTS-21 mAb, flow cytometry, validation set (AID 2674;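 active = inhibition above 50%, about 3 SD of the validation set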;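 note: antibody binding induced by the VLA-4 ligand LDV present at three times its Kd; 0% = LDV ligand with antibody and no compound and 100% = antibody without LDV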); conditions: HUTS-21 LIBS mAb binding, at 6.7 µM, stronger effect = higher value, binding induced by LDV ligand
# Chain of Integrin beta-1 (Homo sapiens) + Integrin alpha-4 (Homo sapiens) (P05556 whole entry, looked up): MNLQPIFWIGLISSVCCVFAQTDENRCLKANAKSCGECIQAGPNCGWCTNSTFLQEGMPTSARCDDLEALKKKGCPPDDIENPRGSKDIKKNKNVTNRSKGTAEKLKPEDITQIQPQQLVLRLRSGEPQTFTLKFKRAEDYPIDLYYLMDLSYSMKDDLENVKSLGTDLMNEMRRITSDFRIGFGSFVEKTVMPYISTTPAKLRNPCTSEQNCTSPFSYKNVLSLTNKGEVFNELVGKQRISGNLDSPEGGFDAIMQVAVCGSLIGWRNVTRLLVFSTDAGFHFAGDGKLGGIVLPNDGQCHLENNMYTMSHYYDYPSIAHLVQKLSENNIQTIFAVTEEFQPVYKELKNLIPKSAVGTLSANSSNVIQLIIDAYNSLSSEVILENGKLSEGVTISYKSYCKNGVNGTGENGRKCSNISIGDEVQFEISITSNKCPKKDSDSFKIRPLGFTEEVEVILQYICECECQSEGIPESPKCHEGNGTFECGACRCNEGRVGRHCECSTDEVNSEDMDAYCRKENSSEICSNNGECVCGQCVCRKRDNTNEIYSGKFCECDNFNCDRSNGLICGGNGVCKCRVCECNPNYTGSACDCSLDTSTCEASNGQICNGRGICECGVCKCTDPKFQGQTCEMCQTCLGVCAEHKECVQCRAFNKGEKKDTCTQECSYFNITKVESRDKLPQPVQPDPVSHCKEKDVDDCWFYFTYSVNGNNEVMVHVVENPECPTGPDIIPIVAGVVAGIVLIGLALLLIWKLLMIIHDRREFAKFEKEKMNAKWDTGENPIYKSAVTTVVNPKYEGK
# Chain of Integrin beta-1 (Homo sapiens) + Integrin alpha-4 (Homo sapiens) (P13612 whole entry, looked up): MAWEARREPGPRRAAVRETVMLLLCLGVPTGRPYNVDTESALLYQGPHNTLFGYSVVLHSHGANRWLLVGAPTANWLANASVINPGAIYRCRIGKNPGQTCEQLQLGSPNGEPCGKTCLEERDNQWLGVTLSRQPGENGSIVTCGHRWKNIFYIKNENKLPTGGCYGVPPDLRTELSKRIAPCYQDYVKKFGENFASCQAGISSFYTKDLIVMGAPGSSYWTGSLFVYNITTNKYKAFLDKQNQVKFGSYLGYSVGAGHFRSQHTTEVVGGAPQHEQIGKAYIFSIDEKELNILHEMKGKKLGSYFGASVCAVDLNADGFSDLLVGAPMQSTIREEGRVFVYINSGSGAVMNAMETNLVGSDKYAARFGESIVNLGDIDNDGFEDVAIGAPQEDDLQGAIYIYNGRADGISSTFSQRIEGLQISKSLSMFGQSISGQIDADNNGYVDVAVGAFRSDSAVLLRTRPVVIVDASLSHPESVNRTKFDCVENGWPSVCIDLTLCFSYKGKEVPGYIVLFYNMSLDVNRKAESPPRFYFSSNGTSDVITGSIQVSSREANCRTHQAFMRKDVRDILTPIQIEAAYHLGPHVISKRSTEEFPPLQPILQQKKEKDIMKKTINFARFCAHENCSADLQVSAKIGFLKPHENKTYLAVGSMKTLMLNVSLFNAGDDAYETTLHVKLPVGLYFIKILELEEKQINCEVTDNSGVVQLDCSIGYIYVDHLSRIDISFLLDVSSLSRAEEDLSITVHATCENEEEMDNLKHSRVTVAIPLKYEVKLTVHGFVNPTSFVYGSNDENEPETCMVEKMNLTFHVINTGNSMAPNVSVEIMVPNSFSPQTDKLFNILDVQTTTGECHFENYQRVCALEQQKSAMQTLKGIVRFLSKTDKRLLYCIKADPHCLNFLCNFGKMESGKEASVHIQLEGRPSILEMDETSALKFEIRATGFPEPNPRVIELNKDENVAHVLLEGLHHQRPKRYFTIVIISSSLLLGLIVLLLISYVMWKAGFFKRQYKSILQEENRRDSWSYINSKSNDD
# [8] = superoxide lowering in aged yeast cells, pilot screen, validation compound set (AID 2706;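 active = superoxide response below 65% of plate, a cut near 3 SD across the whole screen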;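 note: yeast exposed to compound for one week at 30 degrees C before staining; 100% = mean of all compound wells on the same plate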); conditions: S. cerevisiae aging, superoxide DHE fluorescence; at 10 µM, stronger effect = lower value
# [9] = molecular target: Beta-adrenergic receptor kinase 1 (Homo sapiens) (UniProt P25098); assay: GRK2 binders displacing RNA aptamer, biochemical, validation, human GRK2, bead flow cytometry (AID 488806;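 active = aptamer binding inhibition above 30%, about 3 SD of noise from non-fluorescent compounds; inactive = inhibition at or below 30%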); conditions: bead-bound GRK2, FAM-aptamer displacement, at 10 µM, stronger effect = higher value
# Chain of Beta-adrenergic receptor kinase 1 (Homo sapiens) (P25098 whole entry, looked up): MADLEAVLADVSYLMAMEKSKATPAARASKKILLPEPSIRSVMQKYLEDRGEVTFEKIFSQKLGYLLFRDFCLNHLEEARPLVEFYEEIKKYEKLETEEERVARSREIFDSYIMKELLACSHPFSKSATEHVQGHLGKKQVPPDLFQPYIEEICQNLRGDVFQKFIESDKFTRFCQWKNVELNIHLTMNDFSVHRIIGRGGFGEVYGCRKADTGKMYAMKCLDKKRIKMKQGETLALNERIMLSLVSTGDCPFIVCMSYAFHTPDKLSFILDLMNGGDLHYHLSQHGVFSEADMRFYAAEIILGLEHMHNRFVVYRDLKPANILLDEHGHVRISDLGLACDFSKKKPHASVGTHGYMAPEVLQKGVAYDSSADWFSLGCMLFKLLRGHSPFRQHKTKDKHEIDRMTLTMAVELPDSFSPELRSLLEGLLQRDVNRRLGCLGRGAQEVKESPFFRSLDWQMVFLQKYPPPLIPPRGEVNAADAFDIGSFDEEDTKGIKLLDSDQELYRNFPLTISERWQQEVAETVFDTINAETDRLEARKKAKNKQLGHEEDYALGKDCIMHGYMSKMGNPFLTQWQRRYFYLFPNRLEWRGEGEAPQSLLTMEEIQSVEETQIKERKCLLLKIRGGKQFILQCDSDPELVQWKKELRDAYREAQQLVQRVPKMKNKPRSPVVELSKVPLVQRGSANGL
# [10] = molecular target: Beta-2 adrenergic receptor (Homo sapiens) (UniProt P07550); assay: beta2AR agonists driving receptor internalization, pilot screen, cell-based, FAP fluorogen, flow cytometry, validation set (AID 504459;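 active = percent response above 42, roughly 3 SD of non-fluorescent test compounds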;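 note: agonist-driven loss of surface beta2AR via internalization measured by FAP dye flow cytometry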); conditions: Am2.2-beta2AR cells, FAP surface receptor flow cytometry; at 10 µM; stronger effect = higher value
# Chain of Beta-2 adrenergic receptor (Homo sapiens) (P07550 whole entry, looked up): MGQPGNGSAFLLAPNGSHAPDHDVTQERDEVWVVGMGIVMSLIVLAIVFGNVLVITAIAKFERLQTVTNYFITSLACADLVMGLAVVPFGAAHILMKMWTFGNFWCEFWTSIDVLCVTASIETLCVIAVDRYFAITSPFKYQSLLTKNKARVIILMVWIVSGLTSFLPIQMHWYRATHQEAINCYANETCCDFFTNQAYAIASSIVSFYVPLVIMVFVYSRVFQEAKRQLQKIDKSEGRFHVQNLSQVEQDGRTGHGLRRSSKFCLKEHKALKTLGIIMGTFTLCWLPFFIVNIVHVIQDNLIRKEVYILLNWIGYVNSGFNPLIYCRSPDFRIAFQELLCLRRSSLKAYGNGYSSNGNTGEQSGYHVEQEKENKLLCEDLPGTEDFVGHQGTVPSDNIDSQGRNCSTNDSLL
# [11] = molecular target: AP-2 complex subunit beta (Homo sapiens) (UniProt P63010); assay: inhibitors of arrestin peptide binding to AP2, pilot screen, biochemical, validation set, GST-AP2 beads, flow cytometry (AID 504541;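 active = inhibition above 54%, about 3 SD of non-fluorescent compounds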;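 note: AP2 carries R879A mutation and is captured from E. coli lysate; bead-bound FITC arrestin peptide fluorescence measuring arrestin peptide binding to AP2; 0% = DMSO wells and 100% = excess unlabeled arrestin peptide control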); conditions: FITC arrestin peptide, at 10 µM, stronger effect = higher value, AP2 beta2 appendage fragment, R879A mutant
# Chain of AP-2 complex subunit beta (Homo sapiens) (P63010 whole entry, looked up, the tested form may be a part, one chain of several): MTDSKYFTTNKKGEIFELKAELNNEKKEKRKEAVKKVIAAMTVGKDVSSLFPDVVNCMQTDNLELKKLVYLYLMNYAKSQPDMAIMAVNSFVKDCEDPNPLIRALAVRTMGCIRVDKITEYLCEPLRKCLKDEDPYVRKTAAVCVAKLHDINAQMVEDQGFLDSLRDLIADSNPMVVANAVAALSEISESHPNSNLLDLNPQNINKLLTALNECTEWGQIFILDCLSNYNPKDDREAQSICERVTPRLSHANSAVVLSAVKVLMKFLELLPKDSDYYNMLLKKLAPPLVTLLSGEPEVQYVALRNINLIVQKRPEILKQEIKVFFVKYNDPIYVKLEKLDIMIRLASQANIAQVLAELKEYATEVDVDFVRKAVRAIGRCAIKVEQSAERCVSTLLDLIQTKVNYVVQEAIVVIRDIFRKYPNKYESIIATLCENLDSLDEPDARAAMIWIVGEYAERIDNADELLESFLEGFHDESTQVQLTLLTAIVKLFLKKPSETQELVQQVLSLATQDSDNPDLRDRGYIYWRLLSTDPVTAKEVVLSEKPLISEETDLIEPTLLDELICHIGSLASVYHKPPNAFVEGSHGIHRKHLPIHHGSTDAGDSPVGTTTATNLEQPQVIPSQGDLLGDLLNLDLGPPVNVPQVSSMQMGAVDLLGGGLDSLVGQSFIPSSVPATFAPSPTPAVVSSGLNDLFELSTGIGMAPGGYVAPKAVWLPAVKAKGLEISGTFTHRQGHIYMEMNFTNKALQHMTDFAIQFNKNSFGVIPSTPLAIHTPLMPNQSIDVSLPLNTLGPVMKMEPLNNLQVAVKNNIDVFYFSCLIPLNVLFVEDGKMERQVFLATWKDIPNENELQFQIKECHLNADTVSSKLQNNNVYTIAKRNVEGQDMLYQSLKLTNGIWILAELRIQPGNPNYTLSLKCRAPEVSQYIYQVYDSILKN
# [12] = yeast V-ATPase proton transport modulators, S. cerevisiae, pHLuorin, HTS validation (AID 504600; in the data active = response above about 15%;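 note: plate controls were DMSO for no effect and reference compound for full effect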); conditions: S. cerevisiae pHLuorin cytosolic pH, at 10 µM, stronger effect = higher value
# [13] = test system: anti-desmoglein-3 scFv antibody binding to human DSG3; assay: inhibitors of anti-DSG3 scFv binding to DSG3, pilot screen, biochemical, validation compound set, bead-based, flow cytometry (AID 588368;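 active = binding below the plate cutoff, the plate median minus 3 SD, with a reading above zero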;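 note: signal is the median channel fluorescence of bead-bound GFP antibody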); conditions: Protein G beads, DSG3-Fc, scFv-GFP binding, at 10 µM, stronger effect = lower value
# [14] = molecular target: ATP-binding cassette sub-family B member 6 (Homo sapiens) (UniProt Q9NP58); assay: ABCB6 transporter inhibitors, pilot screen, K562-ABCB6 cells, flow cytometry, validation set (AID 588550); conditions: K562-ABCB6 porphyrin accumulation, 1 h, at 10 µM, stronger effect = higher value;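 note: 0% = DMSO wells and 100% = benzethonium chloride 70 µM positive control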
# Chain of ATP-binding cassette sub-family B member 6 (Homo sapiens) (Q9NP58 whole entry, looked up): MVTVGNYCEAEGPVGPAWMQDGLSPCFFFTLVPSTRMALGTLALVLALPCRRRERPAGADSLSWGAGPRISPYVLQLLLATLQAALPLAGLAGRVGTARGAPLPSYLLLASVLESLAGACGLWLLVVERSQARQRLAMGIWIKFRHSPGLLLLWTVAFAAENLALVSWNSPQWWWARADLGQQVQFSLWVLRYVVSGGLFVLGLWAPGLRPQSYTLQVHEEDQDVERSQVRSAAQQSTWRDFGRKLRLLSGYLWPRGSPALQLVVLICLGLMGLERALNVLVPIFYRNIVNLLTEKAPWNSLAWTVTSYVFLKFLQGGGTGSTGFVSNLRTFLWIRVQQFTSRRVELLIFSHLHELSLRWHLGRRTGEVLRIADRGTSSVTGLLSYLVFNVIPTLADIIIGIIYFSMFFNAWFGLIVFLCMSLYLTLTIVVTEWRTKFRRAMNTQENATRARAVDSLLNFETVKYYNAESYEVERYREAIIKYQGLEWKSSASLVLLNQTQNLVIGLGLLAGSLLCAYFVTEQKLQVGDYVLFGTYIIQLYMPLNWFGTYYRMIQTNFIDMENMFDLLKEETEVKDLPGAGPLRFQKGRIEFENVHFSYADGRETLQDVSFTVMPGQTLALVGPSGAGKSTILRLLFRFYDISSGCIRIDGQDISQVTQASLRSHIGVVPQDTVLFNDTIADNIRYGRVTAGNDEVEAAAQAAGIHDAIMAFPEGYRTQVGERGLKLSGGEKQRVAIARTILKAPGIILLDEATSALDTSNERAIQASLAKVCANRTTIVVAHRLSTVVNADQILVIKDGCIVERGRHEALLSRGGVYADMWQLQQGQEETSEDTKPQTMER
# [15] = promoters of myeloid differentiation in arrested cells, primary screen, cell-based, GFP/MAC1 double positive, flow cytometry, validation set (AID 588685;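 active = differentiation response of at least 50%, scaled between solvent and reference control, from cells with both markers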;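 note: compound exposure lasts four days before antibody staining and flow analysis; 0% = DMSO wells and 100% = 5 µM fulvestrant positive control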); conditions: ER-HoxA9 marrow cells, stronger effect = higher value, normalized: vehicle 0, fulvestrant 100
# [16] = inhibitors of fungal efflux pumps CDR1, CDR2, MDR1, pilot screen, validation compound set, multiplex, phenotypic (AID 588506;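 active = efflux inhibition above 0.42, the validation set average plus 4 SD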;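 note: Nile Red retained in cells so higher fluorescence means more efflux inhibition; 0 = negative control wells and 1 = enniatin B 25 µM full block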); conditions: S. cerevisiae pump-expressing triplex, Nile Red efflux flow cytometry; at 10 µM; stronger effect = higher value; the pumps come from Candida albicans
SMILES,percent of DMSO control GFP [1],GFP response vs DMSO [2],percent response of DMSO control [3],GFP response vs DMSO [4],"GFP response, % of DMSO [5]",double positive events [6] [%],vesicle binding response [6],inhibition [7],superoxide response (% of plate) [8],aptamer binding inhibition [9],response [10],inhibition [11],response [12],binding (% of control) [13],inhibition [14],differentiation response [15],efflux inhibition (fraction of control) [16]
CC(C)NC(=O)c1ccc(C(C)C)cc1,98.4% (inactive),102% (inactive),108% (inactive),118% (inactive),101% (inactive),63.6,255% (inactive),-11.3% (inactive),109% (inactive),-2% (inactive),0.9% (inactive),-5.8% (inactive),-1.44% (inactive),102% (inactive),13% (inactive),2.4% (inactive),
COc1ccc2c(c1)[nH]c1c(=O)n(Cc3ccccn3)cnc12,97.7% (inactive),97.7% (inactive),101% (inactive),106% (inactive),96.1% (inactive),64,1600% (inactive),-1.74% (inactive),109% (inactive),-4% (inactive),2.42% (inactive),,-2.14% (inactive),98% (inactive),3% (inactive),10.3% (inactive),-0.5 (inactive)
COc1ccc2c(c1)c(CC(=O)O)c(C)n2C(=O)c1ccc(Cl)cc1,105% (inactive),96.9% (inactive),109% (inactive),101% (inactive),92.5% (inactive),50,173% (inactive),-25.4% (inactive),109% (inactive),1% (inactive),,-6.1% (inactive),9.1% (inactive),102% (inactive),10% (inactive),-13.1% (inactive),-0.01 (inactive)
CC(=O)Nc1ccc(OS(=O)(=O)c2c(C)cc(C)cc2C)cc1,99% (inactive),92.8% (inactive),98.8% (inactive),96.4% (inactive),86.7% (inactive),47.1,166% (inactive),10.9% (inactive),99.6% (inactive),-1% (inactive),,-5.36% (inactive),0.9% (inactive),102% (inactive),8% (inactive),-18% (inactive),-0.2 (inactive)
CC(NC(=O)c1ccc(OC2CCN(Cc3ccccn3)CC2)cc1)c1ccccc1 (configuration not stated),106% (inactive),102% (inactive),105% (inactive),99.4% (inactive),100% (inactive),59.3,110% (inactive),14.7% (inactive),93.3% (inactive),-2% (inactive),,32.2% (inactive),-10.2% (inactive),102% (inactive),6% (inactive),0% (inactive),-0.31 (inactive)
CN1CCC(=C2c3ccccc3CC(=O)c3sccc32)CC1,101% (inactive),101% (inactive),108% (inactive),94.8% (inactive),101% (inactive),62.4,136% (inactive),-3.77% (inactive),96.5% (inactive),-2% (inactive),11.7% (inactive),-10.2% (inactive),1.45% (inactive),105% (inactive),4% (inactive),-14.8% (inactive),
Nc1nnc(-c2cccc(Cl)c2Cl)c(N)n1,101% (inactive),108% (inactive),103% (inactive),100% (inactive),103% (inactive),49.8,120% (inactive),9.63% (inactive),110% (inactive),2% (inactive),6.9% (inactive),-13.2% (inactive),-3.91% (inactive),94.9% (inactive),4% (inactive),-8.96% (inactive),
CC(C)C[C@H](NC(=O)NC(C)C)C(=O)O,103% (inactive),105% (inactive),95.5% (inactive),95.9% (inactive),99.8% (inactive),60.1,136% (inactive),9.63% (inactive),111% (inactive),-1% (inactive),2.78% (inactive),-6.27% (inactive),-3.73% (inactive),96.8% (inactive),0% (inactive),-10.4% (inactive),-0.12 (inactive)
CC1(C)c2ccccc2N2CC(=O)N(CC(N)=O)C21C (configuration not stated),103% (inactive),99.9% (inactive),103% (inactive),109% (inactive),105% (inactive),61.8,243% (inactive),-5.84% (inactive),108% (inactive),3% (inactive),,-1.94% (inactive),3.96% (inactive),97.8% (inactive),11% (inactive),-21.2% (inactive),-0.35 (inactive)
CC1(C(=O)O)CCC(C(=O)NC2CCCCCC2)C1(C)C (configuration not stated),103% (inactive),106% (inactive),93.9% (inactive),110% (inactive),100% (inactive),67.7,157% (inactive),28.3% (inactive),99.3% (inactive),3% (inactive),10.4% (inactive),-8.9% (inactive),-1.45% (inactive),102% (inactive),7% (inactive),-5.68% (inactive),-0.54 (inactive)
COc1ccc2[nH]c3c(c2c1)CCn1c-3nc2ccccc2c1=O,101% (inactive),105% (inactive),104% (inactive),116% (inactive),101% (inactive),48.2,168% (inactive),2.56% (inactive),95.3% (inactive),-2% (inactive),,10.7% (inactive),11.4% (inactive),97.2% (inactive),7% (inactive),0% (inactive),-0.12 (inactive)
CC1COc2c(N3CCN(C)CC3)c(F)cc3c(=O)c(C(=O)O)cn1c23 (configuration not stated),92.2% (inactive),120% (inactive),103% (inactive),77.6% (inactive),90.8% (inactive),64.3,109% (inactive),11.3% (inactive),112% (inactive),2% (inactive),-5.81% (inactive),2.93% (inactive),-5.31% (inactive),95.4% (inactive),7% (inactive),-5.73% (inactive),
COc1ccc(CN(CCN(C)C)c2ccccn2)cc1,102% (inactive),107% (inactive),108% (inactive),103% (inactive),107% (inactive),60.3,60% (inactive),2.66% (inactive),109% (inactive),0% (inactive),-10.3% (inactive),-5.39% (inactive),0.3% (inactive),99.3% (inactive),4% (inactive),2.2% (inactive),
N/C(=N\OS(=O)(=O)c1ccc2ccccc2c1)c1cccnc1,103% (inactive),104% (inactive),95.9% (inactive),99.4% (inactive),97.5% (inactive),61.4,133% (inactive),2.56% (inactive),96.2% (inactive),2% (inactive),,45.4% (inactive),-4.42% (inactive),108% (inactive),6% (inactive),-13.1% (inactive),0.29 (inactive)
CC(C)(C)c1csc(N/N=C/c2cccnc2)n1,99% (inactive),106% (inactive),95.9% (inactive),107% (inactive),87.4% (inactive),53.8,163% (inactive),17.5% (inactive),96% (inactive),5% (inactive),,5.38% (inactive),1.92% (inactive),99.3% (inactive),7% (inactive),4.64% (inactive),-0.12 (inactive)
COC1(C)CC2C(CC1OC(=O)c1cc([N+](=O)[O-])cc([N+](=O)[O-])c1)C2(C)C (configuration not stated),104% (inactive),99.9% (inactive),106% (inactive),178% (active),74.2% (inactive),52.4,222% (inactive),-3.97% (inactive),114% (inactive),5% (inactive),,-6.29% (inactive),3.54% (inactive),99.3% (inactive),9% (inactive),-18% (inactive),-0.35 (inactive)
CC(C)c1ccccc1OCCNC(=S)NC(=O)c1cccnc1,98.2% (inactive),97.4% (inactive),92% (inactive),96.5% (inactive),96.3% (inactive),62.4,185% (inactive),22.8% (inactive),105% (inactive),-3% (inactive),4.29% (inactive),,-2.54% (inactive),99.7% (inactive),3% (inactive),100% (active),1.3 (active)
O=c1ccn([C@@H]2O[C@H](CO)[C@@H](O)[C@H]2O)c(=O)[nH]1,102% (inactive),102% (inactive),93.8% (inactive),98.3% (inactive),109% (inactive),63.9,124% (inactive),11.7% (inactive),99.8% (inactive),3% (inactive),-22.4% (inactive),10.2% (inactive),1.83% (inactive),102% (inactive),1% (inactive),24.6% (inactive),
C/C=C/Cn1c(SC)nc2c1c(=O)[nH]c(=O)n2C,102% (inactive),101% (inactive),95.9% (inactive),93.3% (inactive),93.4% (inactive),59,124% (inactive),3.49% (inactive),97.4% (inactive),0% (inactive),,34.4% (inactive),1.09% (inactive),103% (inactive),0% (inactive),-14.7% (inactive),0.78 (active)
COc1cc(Cl)cc2c1Sc1ccccc1/C2=C/CCN(C)C,97.1% (inactive),105% (inactive),94.9% (inactive),93.7% (inactive),92.6% (inactive),63.9,1310% (inactive),-7.47% (inactive),104% (inactive),-8% (inactive),20% (inactive),,0.4% (inactive),110% (inactive),0% (inactive),-2.64% (inactive),-0.09 (inactive)
